LmPK inh – blocks Leishmania mexicana pyruvate kinase activity; Q27686; purified LmPK, Kinase-Glo ATP luminescence, 1 h; Potency, µM (series often up to 57.5 µM), usual class: inhibitors; hit rate 0.37% among 290,000; AID 1721
Target sequence (Q27686 whole entry, looked up): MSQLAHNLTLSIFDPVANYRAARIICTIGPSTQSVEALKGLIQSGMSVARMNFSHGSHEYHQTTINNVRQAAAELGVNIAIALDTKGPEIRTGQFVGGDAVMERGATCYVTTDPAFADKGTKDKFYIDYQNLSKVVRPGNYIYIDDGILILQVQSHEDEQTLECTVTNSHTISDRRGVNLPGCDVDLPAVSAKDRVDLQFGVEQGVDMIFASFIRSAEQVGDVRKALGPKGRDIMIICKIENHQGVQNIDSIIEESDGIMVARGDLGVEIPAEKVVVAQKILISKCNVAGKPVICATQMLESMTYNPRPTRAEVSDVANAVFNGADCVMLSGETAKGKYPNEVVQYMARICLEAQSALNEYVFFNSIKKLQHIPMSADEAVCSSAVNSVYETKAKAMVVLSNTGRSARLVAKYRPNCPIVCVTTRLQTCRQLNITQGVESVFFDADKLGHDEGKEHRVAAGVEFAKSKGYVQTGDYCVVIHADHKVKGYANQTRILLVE
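In 50 mM imidazole pH 7.2 with 7 mM MgCl2, LmPK (0.1 nM) turned over PEP (0.5 mM) and ADP (0.1 mM) for 1 h at room temperature. Luciferase read-out of ATP.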
RE007 growth inh – less growth of the S. pombe RE007 Vpr strain | S. pombe RE007 Vpr strain, BacTiter-Glo ATP luminescence, 24 h | Potency, µM (highest dose often 92.2 µM), actives largely listed as inhibitors | hit rate 0.21% among 360,000 | AID 651644; active = well fitted falling curve with a large enough effect; inconclusive = small, poorly fitted or top-dose-only effect; inactive = no such curve, though single readings can be large or run the other way; also: nearly all actives have a fitted effect of over 50% in size
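Fission yeast strain RE007, carrying one chromosomally integrated HIV-1 vpr copy, was seeded at OD 0.01 in PMG+AL medium with 23 nL pinned compound. After 24 h at 30 °C and 99% humidity, viability was read by BacTiter-Glo luminescence.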
NS1 function inh – blocks influenza NS1 protein function | Potency, µM (doses to about 46.1 µM) | hit rate 0.4% among 270,000; calls by dose curve; also: actives are rising curves; nearly all actives have a fitted effect of over 50% in size
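A cell-based growth assay was used: compounds that relieve NS1-induced slow growth of budding yeast raise OD600. Assay medium was yeast nitrogen base with ammonium sulphate and -URA supplement, pH 6.0, with 2% galactose.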
AMA1-RON2 inh – inhibitors of Plasmodium falciparum AMA1-RON2 interaction. AlphaScreen AMA1-biotinylated RON2 peptide binding. AID 720542. hit rate 0.2% among 360,000. Potency, µM (doses to about 58.2 µM), actives largely listed as inhibitors; also: nearly all actives have a fitted effect of over 45% in size
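AMA1 (3D7) with his tag at 25 nM final met compounds first, then biotinylated RON2 peptide at 25 nM; detection used donor plus acceptor beads, 10 µg/mL apiece, read by AlphaScreen after 30 min at room temperature.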
Tb PYK inh – blocks Trypanosoma brucei pyruvate kinase; hit rate 0.12% among 410,000; TbPYK enzyme, Kinase-Glo Plus ATP luminescence, 45 min; AID 624173; Q57TT1; Potency, µM (doses to about 76.8 µM), actives largely listed as inhibitors; also: nearly all actives have a fitted effect of over 50% in size
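TbPYK + substrate in 50 mM TEA pH 7.2, 100 mM KCl, 10 mM MgCl2, 0.05% BSA, 0.01% Tween-20; cpd pinned; ADP 130 uM final; 45 min RT; Kinase-Glo Plus 10 min; luminescence endpoint.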
Flu NS1 inh – validation of influenza NS1 protein function inhibitors; shares compounds with NS1 function inh; influenza NS1 function cell assay, 15-point titration; activity change, negative = inhibition, % at 32.9 µM; 1,400 tested, under 10 active; calls by dose curve
A number is an active result; n = inactive; u = inconclusive; x = no result given; ! = repeats disagree; [ ] = another dose, or the depositor's remark. A selection: hits, their analogues and other compounds. The true share with any hit is near 0.92%. Unless noted, calls follow the shape of the dose curve; as a rule, active = well fitted curve in the direction sought with a large enough effect; inconclusive = small, poorly fitted or top-dose-only effect, or another doubt; inactive = no such curve, though single readings can be large; an effect the other way counts as inactive or inconclusive.

SMILES	LmPK inh	RE007 growth inh	NS1 function inh	AMA1-RON2 inh	Tb PYK inh	Flu NS1 inh
Cc1cc(N2CCC(C(=O)Nc3ccc(F)cc3F)CC2)n2nc(C)c(-c3ccc(Cl)cc3)c2n1	x	x	x	x	n	x
Cc1ccc2nc(-c3ccc(NS(=O)(=O)c4c(C)n(C)c(=O)n(C)c4=O)cc3)sc2c1	n	n	7.94µM	n	n	n
Cc1ccc(C)n1NC(=O)c1ccc(O)cc1	n	n	11µM	n	n	n
COc1ccc(-c2cc(CNS(=O)(=O)c3ccc(NC(C)=O)cc3)on2)cc1	n	n	n	n	n	x
O=[N+]([O-])c1ccc(NN=Cc2cccc(O)c2)nc1	x	n	x	n	n	x
Nc1nc(N)c(N=Nc2ccc(C(=O)O)c(O)c2)c(N)n1	x	x	n	x	x	x
NC(Cc1c[nH]c2ccccc12)C(=O)NCc1ccccc1 (stereo unspecified)	n	n	u	n	n	n
COc1ccc(-n2cc(C(=O)Nc3cc([N+](=O)[O-])ccc3OC)c3ccccc3c2=O)cc1	n	n	22µM	n	n	n
Cc1ccc(-n2c(C)cc(-c3csc(N)n3)c2C)cc1	n	n	n	n	n	x
O=C(N/N=C/c1ccc2c(c1)OCO2)c1cc(-c2ccc(F)cc2)nc2ccccc12	n	n	u	n	n	n
Cc1ccc(O)c(-c2n[nH]c3c2C(c2ccccc2F)N(Cc2ccco2)C3=O)c1 (stereo unspecified)	x	x	x	x	n	x
CCOc1ccc(NC(=O)c2cnn3c2NC(c2cccc(OC)c2)=CC3c2ccccc2)cc1 (stereo unspecified)	x	x	x	x	n	x
O=C(NCCCN1CCOCC1)C1CC(=O)N(C2CCCCC2)C1 (stereo unspecified)	n	n	1µM	n	n	n
OCCN(Cc1ccccc1)Cc1ncccc1O	x	n	x	n	n	x
Cc1cc(Nc2ccc(F)cc2F)n2nc(C)nc2n1	n	n	13µM	n	n	n
CCOC(=O)CSc1nc2ccc(N3CCOCC3)cc2c(=O)n1Cc1ccccc1	n	n[3.69 µM]	1µM	n	x	n
O=C(C[n+]1cc2ccccc2c2ccccc21)c1ccccc1	n	n	u	n	n	n
COc1ccc(Cc2c(C)nn(-c3nc(C)c(C(=O)Nc4cccc(C(C)=O)c4)s3)c2C)cc1	x	x	x	x	n	x
Cc1onc(-c2ccccc2)c1C(=O)N[C@@H]1C(=O)N2[C@@H](C(=O)O)C(C)(C)S[C@@H]12	x	x	x	x	n	x
N#C/C(=C\c1ccccn1)c1nc2ccccc2s1	n	u	n	n	n	x
CC(=O)SC[C@@H](C)C(=O)N1CCC[C@H]1C(=O)N[C@@H](Cc1ccccc1)C(=O)O	x	x	x	x	n	x
COc1cc(/C=N\Nc2nc3ccccc3[nH]2)cc(OC)c1OC	n	n	2.8µM	n	n	n
CCCCNC(=O)Nc1cc(C)on1	n	n	n	n	n	x
CCOc1ccc(/C=N/NC(=O)Cc2csc(Nc3cccc(C(F)(F)F)c3)n2)cc1	n	n	10µM	n	n	n
COc1ccccc1Nc1nn2c(=O)c3ccc(C(=O)N4CCC(C)CC4)cc3nc2s1	n	n	u	n	n	u
SMILES	LmPK inh	RE007 growth inh	NS1 function inh	AMA1-RON2 inh	Tb PYK inh	Flu NS1 inh
O=C(Cn1ccccc1=S)c1ccc(Cl)c(Cl)c1	x	n	x	n	n	x
COc1ccc(-c2cc(C(=O)Nc3nc4ccccc4s3)c3ccccc3n2)cc1OC	n	n	22µM	n	n	n
O=c1cc(O)c2sc3nc(-c4ccccc4)cc(C(F)(F)F)c3c2[nH]1	n	x	u	n	n	n
CCc1[nH]c(=S)c(C#N)c(-c2ccccc2)c1C(=O)OC	n	n	10µM	n	u	n
COC(=O)Cn1c(CN2CCC(Cc3ccccc3)CC2)nc2c1c(=O)n(C)c(=O)n2C	n	n	u	n	n	n
Nc1ccc2nc(-c3cccnc3)[nH]c2c1	n	n	n	n	n	x

Assay outcomes (PubChem BioAssay)
